Reference: PubChem BioAssay (NCATS)
Where “and” joins values, the source holds several entries; their conditions need not be identical. Equal values may be shown once. Inconclusive results are not listed. A number with no mark means an inactive call. Calls of active or inactive are those of the source. Calls come from the whole dose curve; as a rule, active = well fitted inhibition curve with a large enough effect; inconclusive = small, poorly fitted or top-dose-only effect; inactive = flat fitted curve, though single readings scatter.

Experiment: P-glycoprotein substrates identified in KB-8-5-11 adenocarcinoma cell line, qHTS therapeutic library screen (AID 1346987); note: nearly all actives have a fitted effect of over 65% in size
Conditions: KB-8-5-11 (P-gp overexpressing) viability, CellTiter-Glo, 72 h; series mostly up to 44.5 µM; activity change, negative = cytotoxicity: at the top concentration
Excerpt: The ATP-binding cassette transporters P-glycoprotein (P-gp) is known to limit brain penetration of many chemotherapy drugs. […] As such, we developed a high-throughput screen (HTS) to identify substrates of P-gp from a series of chemical libraries including the National Center for Advancing Translational Sciences Pharmaceutical Collection NPC, 2,816 compounds), testing a total of 10,804 compounds, most of which have known mechanisms of action. We used the CellTiter-Glo viability assay to test library compounds against the parental KB-3-1 human cervical adenocarcinoma cell line and the colchicine-selected sub-line KB-8-5-11 that over-expresses P-gp. KB-8-5-11 cells were also tested in the presence of a P-gp inhibitor (tariquidar) to assess reversability of transporter-mediated resistance. Of the tested compounds, a total of 90 P-gp substrates were identified including 55 newly identified P-gp substrates. Substrates were confirmed using an orthogonal killing assay against HEK-293 cells transfected with P-gp. As exemplars, we confirmed that […] (cyclin-dependent kinase inhibitor); AT9283, (Janus kinase 2/3 inhibitor); ispinesib (kinesin spindle protein inhibitor); gedatolisib (PKI-587, phosphoinositide 3-kinase/mammalian target of rampamycin inhibitor); GSK-690693 (AKT inhibitor); and KW-2478 (heat shock protein 90 inhibitor) were substrates , and direct ATPase stimulation was assessed. ABCG2 was also found to confer high levels of resistance to AT9283, GSK-690693 and gedatolisib, while ispinesib, AT7519 and KW-2478 were weaker substrates.
The HeLa derivative cell line, KB-3-1, and its colchicine-selected, P-gp-overexpressing subline, KB-8-5-11 were maintained in DMEM with 10% FCS and Pen/Strep with glutamine at 37 degree C in 5% CO2. For KB-8-5-11 cells, colchicine was added to the medium at a concentration of 100 ng/mL. HEK-293 cells transfected with empty vector (pcDNA) or vector containing human ABCB1 (MDR-19) or ABCG2 (R-5) have been described previously (Robey, Lin, Qiu, Chan & Bates, 2011) and were maintained in EMEM supplemented with 10% FCS, Pen/Strep and glutamine with 2 mg/ml G418 to select for the expression of the transporter. Cultures were confirmed to be free of mycoplasma infection using the MycoAlert Mycoplasma Detection Kit (Lonza, Walkersville, MD). For the screen, assay medium was identical to culture medium except for KB-8-5-11 where colchicine was excluded from the medium.
All cell lines were plated into 1536-well plates at 500 cells/well in 5 uL media. Compounds were then pinned in dose-response using a 1536-head pin tool (Kalypsis, San Diego, CA) and plates were incubated at 37 degree C in 5% CO2 for an additional 72 h. CellTiter-Glo reagent (Promega) was dispensed into the wells, incubated for 5 min and luminescence was read on a ViewLux instrument (Perkin-Elmer). Cytotoxic compounds were defined as those that yielded a curve class of -1.1, -1.2, -2.1, -2.2, -2.3, or -2.4, a maximum response of >50% and an AC50 of < 10 uM. Cherry-picked hits from screening analysis were tested with both the KB pair of cell lines, and the pcDNA (empty vector control) and MDR-19 (P-gp overexpressing) pair were tested, in the absence and presence of tariquidar.
% is set by controls: 0 for no effect and ±100 for the full control effect; potency is the fitted concentration of half-maximal effect.

| SMILES | activity change, negative = cytotoxicity | Potency | outcome |
| --- | --- | --- | --- |
| C=C1C(OC(=O)/C(C)=C\C)[C@@]23CCC4[C@@](C)(CCC[C@@]4(C)C(=O)O)C2CC[C@H]1C3OC(C)=O (stereo not given in full) | -14.1% [at 17.3 µM] |  |  |
| N#Cc1ccc(C(=O)N2CCC3(CC2)N=C(N)c2c(F)ccc(F)c2N3)cn1 | -9.09% |  |  |
| CCOc1ccc2nc(SCCN3CCOCC3)[nH]c2c1 | -4.75% |  |  |
| COc1cc2c(cc1O)CC[C@H]1[C@@H]2CC[C@]2(C)[C@H](O)CC[C@@H]12 |  | 1.3 µM (active) |  |
| Fc1ccc2nc(CCC#Cc3ccccn3)cn2c1 | -17.2% |  |  |
| COc1cc(C)c(C(=O)O[C@H]2[C@@H](OC(C)=O)[C@H](n3ccc(=O)[nH]c3=O)O[C@@H]2CO)c(OC)c1 |  |  | inactive [at 17.3 µM] |
| COc1ccc(/C=C/C(=O)O[C@@H]2[C@@H](O)[C@H](C)O[C@@H](O[C@H]3[C@@H]4C=CO[C@@H](O[C@H]5O[C@@H](CO)[C@H](O)[C@@H](O)[C@@H]5O)[C@@H]4[C@@]4(CO)O[C@@H]34)[C@@H]2OC(C)=O)cc1 | 0.504% [at 17.3 µM] |  |  |
| Cc1ccc([N+](=O)[O-])cc1S(=O)(=O)N(C)/N=C/c1cnc2ccc(Br)cn12 |  | 0.231 µM (active) |  |
| CC(CCC1(O)OC2CC3C4CCC5CC(O[C@@H]6O[C@H](CO)[C@@H](O)[C@H](O)[C@H]6O[C@@H]6O[C@@H](C)[C@H](O)[C@@H](O)[C@H]6O)C(O)CC5(C)C4CCC3(C)C2C1C)CO[C@@H]1O[C@H](CO)[C@@H](O)[C@H](O)[C@H]1O (stereo not given in full) | 1.44% [at 9.29 µM] |  |  |
| C/C=C1\[C@H](OC2OC(COC3OC(CO)C(O)C(O)C3O)C(O)C(O)C2O)OC=C(C(=O)OC)[C@H]1CC(=O)OCCc1ccc(O)cc1 (stereo not given in full) | 1.76% [at 17.3 µM] |  |  |
| CC(O)c1cc(C(=O)N[C@@H](C)Cn2ccc(-c3ccc(C#N)c(Cl)c3)n2)n[nH]1 (stereo not given in full) | -9.02% |  |  |
| CC1(C)[C@@H](O)CC[C@]2(C)[C@H]3CC=C4[C@@H]5C[C@](C)(C(=O)O)CC[C@]5(C)CC[C@@]4(C)[C@]3(C)CC[C@@H]12 | 4.73% |  |  |
| C=C1C(=O)O[C@H](CCC)[C@H]1C(=O)O |  |  | inactive |
| CC(C)c1cc(C(=O)N2CC[C@@H](NC(=O)C3CC3)C2)n[nH]1 | -0.389% |  |  |
| CCOCc1cc(OC)c(-c2ccc(C[C@H](NC(=O)c3c(F)cccc3F)C(=O)O)cc2)c(OC)c1 | 8.72% |  |  |
| CC1(C=O)CC[C@]2(C(=O)O[C@@H]3O[C@H](CO)[C@@H](O)[C@H](O)[C@H]3O)CC[C@]3(C)C(=CCC4[C@@]5(C)C[C@H](O)[C@H](O[C@@H]6OC[C@@H](O)[C@H](O)[C@H]6O)[C@@](C)(CO)C5CC[C@]43C)C2C1 (stereo not given in full) |  |  | inactive [at 9.29 µM] |
| COC(=O)C1=CO[C@@H](O[C@@H]2O[C@H](CO)[C@@H](O)[C@H](O)[C@H]2O)[C@H]2[C@@H]1C=C[C@@]21C=C([C@H](C)O)C(=O)O1 |  |  | inactive [at 17.3 µM] |
| OCc1ccc(O[C@@H]2O[C@H](CO)[C@@H](O)[C@H](O)[C@H]2O)cc1 | 6.81% |  |  |
| C[C@@H]1N[C@H]2N(C1=O)c1ccccc1[C@@]2(O)C[C@@H]1C(=O)N[C@@H](C)c2nc3ccccc3c(=O)n21 | 0.662% [at 17.3 µM] |  |  |
| C=C1C(OC2OCC(O)C(O)C2O)CC2C(C)(C)C(O)CCC2(C)C1CC/C(C)=C\CO (stereo not given) | 4.3% [at 17.3 µM] |  |  |

| SMILES | activity change, negative = cytotoxicity | Potency | outcome |
| --- | --- | --- | --- |
| C[C@]1(CO)CCC[C@]2(C)C3=C(CCC12)COC3 (stereo not given in full) |  |  | inactive |
| COC1CC(O[C@H]2CC[C@@]3(C)C(=CC[C@]4(O)C3[C@H](OC(C)=O)[C@@H](OC(=O)c3ccccc3)[C@]3(C)[C@@H](C(C)=O)CC[C@@]34O)C2)OC(C)C1OC1CC(OC)C(OC2CC(OC)C(OC3OC(C)C(OC4OC(CO)C(O)C(O)C4O)C(OC)C3O)C(C)O2)C(C)O1 (stereo not given in full) | 1.94% [at 9.29 µM] |  |  |
| CC(C)N(CCCCOCC(=O)NS(C)(=O)=O)c1cnc(-c2ccccc2)c(-c2ccccc2)n1 |  |  | inactive |
| C=C1CCC2C(C(C)(C)O)CCC2(C)CC(O)C(=C)CCC1O (stereo not given) | 2.39% |  |  |
| CO[C@H]1C[C@@H]2CC[C@@H](C)[C@@](O)(O2)C(=O)C(=O)N2CCCC[C@H]2C(=O)O[C@H]([C@H](C)C[C@@H]2CC[C@@H](OP(C)(C)=O)[C@H](OC)C2)CC(=O)[C@H](C)/C=C(\C)[C@@H](O)[C@@H](OC)C(=O)[C@H](C)C[C@H](C)/C=C/C=C/C=C/1C | -25.4% [at 17.3 µM] |  |  |
| CNC(=S)NS(=O)(=O)c1cc(CCNC(=O)c2cc(Cl)ccc2OC)ccc1OC | 8.16% |  |  |
| CC1CCC2(C=O)C(CO)=CCCC2C1(C)CC(=O)O (stereo not given) | 7.97% |  |  |
| C=C1CC[C@H]2[C@@](C)(CCC(O)[C@@]2(C)CO)[C@@H]1CCC1=CCOC1=O (stereo not given in full) | -20% |  |  |
| O=C(C(c1ccccc1)c1ccccc1)N1CCN(CC(O)COc2cccc3ncccc23)CC1 (stereo not given) | -26.3% |  |  |
| Cc1nc([C@](C)(O)CO)sc1-c1cnc(N)c(O[C@H](C)c2cc(F)ccc2-n2nccn2)c1 |  | 11.6 µM (active) |  |
| C=C1CCC2C(C)(C(=O)O)CCCC2(C)C1CC/C(=C\CO)CO (stereo not given) | 7.06% |  |  |
| CC1(C)CC2C(O)c3cocc3CC(C)(O)C2C1 (stereo not given) |  |  | inactive |
| CN[C@H](C(=O)N[C@H](C(=O)N(C)[C@H](/C=C(\C)C(=O)O)C(C)C)C(C)(C)C)C(C)(C)c1ccccc1 |  | 0.0184 µM (active) |  |
| CN(C)CC1CCOC1(c1ccccc1)c1ccccc1 (stereo not given) | -11.1% [at 17.3 µM] |  |  |
| CC[C@]1(O)CC2CN(CCc3c([nH]c4ccccc34)[C@@](C(=O)OC)(c3cc4c(cc3OC)N(C)[C@H]3[C@@](O)(C(=O)OC)[C@H](OC(C)=O)[C@]5(CC)C=CCN6CC[C@]43[C@@H]65)C2)C1 (stereo not given in full) |  | 1.03 µM (active) |  |
| Nc1ccc(/C=C/C(=O)NCc2cc3cc(-c4ccc(C(=O)N5CCC(F)(F)CC5)cc4)cc(-c4ccc(F)cc4)c3o2)cn1 |  | 5.17 µM (active) and 5.8 µM (active) |  |
| CNCc1ccc(-c2cc(-c3nc(-c4ccc(S(=O)(=O)C(C)C)cc4)cnc3N)on2)cc1 |  | 1.3 µM (active) |  |
| C[C@@H](O)[C@H](NC(=O)c1ccc(C#Cc2ccc(CN3CCOCC3)cc2)cc1)C(=O)NO | 9.35% |  |  |
| C[C@H](N)C(=O)N[C@@H](Cc1ccc(O)cc1)C(=O)N1CCC[C@H]1C(=O)NCC(=O)N[C@@H](CCCCN)C(=O)N[C@@H](Cc1ccccc1)C(N)=O |  |  | inactive [at 9.29 µM] |
| OC[C@@]1(O)CO[C@@H](OC[C@H]2O[C@@H](Oc3c[nH]c4ccccc34)[C@H](O)[C@@H](O)[C@@H]2O)[C@@H]1O | -15.8% [at 17.3 µM] |  |  |
